The residual activity is the signal under treatment as a percentage of the control signal.

The text below walks through data of ChEMBL document CHEMBL2218924, “A broad activity screen in support of a chemogenomic map for kinase signalling research and drug discovery” (Biochem J, 2013).

Test [1] has as its target Homeodomain-interacting protein kinase 3 (Homo sapiens) (UniProt Q9H422). The conditions noted are these: at 10 µM.
Test [2] has as its target T1, Serine/threonine-protein kinase haspin (Homo sapiens) (UniProt Q8TF76).
T1 sequence (whole entry): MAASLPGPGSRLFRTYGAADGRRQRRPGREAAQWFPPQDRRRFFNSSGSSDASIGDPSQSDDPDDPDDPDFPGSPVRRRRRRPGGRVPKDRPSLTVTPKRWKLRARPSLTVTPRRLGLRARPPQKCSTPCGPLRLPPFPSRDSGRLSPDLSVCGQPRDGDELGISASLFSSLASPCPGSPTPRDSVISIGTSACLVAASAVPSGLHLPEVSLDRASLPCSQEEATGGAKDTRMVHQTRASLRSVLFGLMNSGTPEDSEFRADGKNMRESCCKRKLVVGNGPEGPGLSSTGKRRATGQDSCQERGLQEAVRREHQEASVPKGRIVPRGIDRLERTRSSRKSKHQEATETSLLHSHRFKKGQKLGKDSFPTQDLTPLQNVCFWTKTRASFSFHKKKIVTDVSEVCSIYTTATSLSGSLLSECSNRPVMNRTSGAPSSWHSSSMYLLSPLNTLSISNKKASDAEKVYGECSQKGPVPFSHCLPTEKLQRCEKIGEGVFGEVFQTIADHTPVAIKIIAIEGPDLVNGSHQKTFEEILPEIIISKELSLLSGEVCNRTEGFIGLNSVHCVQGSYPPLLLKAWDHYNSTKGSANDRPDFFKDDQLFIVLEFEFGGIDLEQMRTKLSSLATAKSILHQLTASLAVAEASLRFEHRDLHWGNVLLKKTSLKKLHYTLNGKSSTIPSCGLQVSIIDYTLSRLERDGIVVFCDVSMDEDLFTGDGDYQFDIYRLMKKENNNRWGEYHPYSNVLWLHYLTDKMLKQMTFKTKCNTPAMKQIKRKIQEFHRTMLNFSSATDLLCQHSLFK
The conditions noted are these: at 1 µM.

In test [3] the target is T1, Serine/threonine-protein kinase haspin (Homo sapiens). The conditions noted are these: at 10 µM.
Test [4] has as its target Tyrosine-protein kinase HCK (Homo sapiens) (UniProt P08631). The conditions noted are these: at 1 µM.
The target is the same in test [5]. The conditions noted are these: at 10 µM.
Test [6] shares this target. The conditions noted are these: at 1 µM. The source holds these as a separate data set.
For test [7] the target is unchanged. The conditions noted are these: at 10 µM. The source holds these as a separate data set.
The target of test [8] is Insulin-like growth factor 1 receptor (Homo sapiens) (UniProt P08069). The conditions noted are these: at 1 µM.
Chain of Insulin-like growth factor 1 receptor (Homo sapiens) (P08069 31-736 limits assumed): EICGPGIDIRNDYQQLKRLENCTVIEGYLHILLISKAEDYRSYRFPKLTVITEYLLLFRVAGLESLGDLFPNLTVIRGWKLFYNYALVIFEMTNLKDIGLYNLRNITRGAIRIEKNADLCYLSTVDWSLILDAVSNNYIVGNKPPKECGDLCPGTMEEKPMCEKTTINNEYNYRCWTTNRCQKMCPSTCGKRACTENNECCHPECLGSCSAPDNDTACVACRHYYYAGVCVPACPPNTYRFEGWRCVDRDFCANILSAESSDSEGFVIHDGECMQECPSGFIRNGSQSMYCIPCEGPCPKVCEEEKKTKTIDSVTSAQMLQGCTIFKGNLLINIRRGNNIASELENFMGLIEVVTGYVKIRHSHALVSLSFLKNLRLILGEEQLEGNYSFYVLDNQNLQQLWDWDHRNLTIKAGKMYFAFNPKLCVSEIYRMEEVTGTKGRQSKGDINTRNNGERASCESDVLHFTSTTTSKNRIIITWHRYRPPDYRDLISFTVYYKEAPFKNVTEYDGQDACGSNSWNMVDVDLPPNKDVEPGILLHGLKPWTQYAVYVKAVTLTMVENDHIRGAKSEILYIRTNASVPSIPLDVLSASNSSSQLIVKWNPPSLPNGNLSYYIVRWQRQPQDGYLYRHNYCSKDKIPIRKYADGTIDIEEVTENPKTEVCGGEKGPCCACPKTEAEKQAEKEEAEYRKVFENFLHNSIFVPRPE
Chain of Insulin-like growth factor 1 receptor (Homo sapiens) (P08069 741-1367 limits assumed): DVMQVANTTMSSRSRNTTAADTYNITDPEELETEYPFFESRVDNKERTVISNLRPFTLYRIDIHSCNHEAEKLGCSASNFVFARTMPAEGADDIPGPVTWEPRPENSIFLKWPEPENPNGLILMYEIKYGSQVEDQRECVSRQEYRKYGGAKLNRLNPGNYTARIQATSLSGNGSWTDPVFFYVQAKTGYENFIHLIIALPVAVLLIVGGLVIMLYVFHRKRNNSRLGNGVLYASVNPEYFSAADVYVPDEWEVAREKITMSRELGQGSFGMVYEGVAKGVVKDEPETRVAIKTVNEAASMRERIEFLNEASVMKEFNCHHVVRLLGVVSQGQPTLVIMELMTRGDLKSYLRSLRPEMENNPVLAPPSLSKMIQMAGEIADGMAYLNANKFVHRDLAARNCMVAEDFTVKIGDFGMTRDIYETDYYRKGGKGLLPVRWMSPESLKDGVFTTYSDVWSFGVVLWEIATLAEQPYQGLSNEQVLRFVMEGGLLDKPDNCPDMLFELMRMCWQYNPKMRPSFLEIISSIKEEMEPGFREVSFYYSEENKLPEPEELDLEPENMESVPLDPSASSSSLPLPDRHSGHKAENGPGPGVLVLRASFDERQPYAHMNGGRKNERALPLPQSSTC
For test [9] the target is unchanged. The conditions noted are these: at 10 µM.
For test [10], the target named is Protein kinase C eta type (Homo sapiens) (UniProt P24723). The conditions noted are these: at 1 µM.
Chain of Protein kinase C eta type (Homo sapiens) (P24723 whole entry): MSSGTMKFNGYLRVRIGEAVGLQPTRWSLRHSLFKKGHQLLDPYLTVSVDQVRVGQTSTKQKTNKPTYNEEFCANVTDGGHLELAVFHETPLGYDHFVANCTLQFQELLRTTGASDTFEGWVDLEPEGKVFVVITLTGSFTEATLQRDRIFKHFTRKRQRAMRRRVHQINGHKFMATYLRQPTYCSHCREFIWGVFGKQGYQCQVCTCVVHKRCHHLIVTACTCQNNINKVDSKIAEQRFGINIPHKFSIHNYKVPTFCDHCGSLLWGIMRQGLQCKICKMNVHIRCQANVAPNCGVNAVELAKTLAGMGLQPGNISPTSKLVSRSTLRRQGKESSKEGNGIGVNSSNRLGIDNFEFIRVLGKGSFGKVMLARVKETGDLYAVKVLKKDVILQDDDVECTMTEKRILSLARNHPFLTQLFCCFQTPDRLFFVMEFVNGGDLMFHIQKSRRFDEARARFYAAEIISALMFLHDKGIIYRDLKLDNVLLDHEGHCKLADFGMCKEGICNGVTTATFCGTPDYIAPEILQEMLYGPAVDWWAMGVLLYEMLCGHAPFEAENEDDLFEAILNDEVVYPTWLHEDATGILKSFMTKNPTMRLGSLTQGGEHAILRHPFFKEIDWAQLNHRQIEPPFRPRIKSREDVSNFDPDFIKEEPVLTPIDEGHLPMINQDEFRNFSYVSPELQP
Test [11] shares this target. The conditions noted are these: at 10 µM.
Test [12] concerns the target Protein kinase C theta type (Homo sapiens) (UniProt Q04759). The conditions noted are these: at 1 µM.
Test [13] has the same target. The conditions noted are these: at 10 µM.
Test [14] concerns the target T2, Protein kinase C iota type (Homo sapiens) (UniProt P41743).
T2 sequence (whole entry): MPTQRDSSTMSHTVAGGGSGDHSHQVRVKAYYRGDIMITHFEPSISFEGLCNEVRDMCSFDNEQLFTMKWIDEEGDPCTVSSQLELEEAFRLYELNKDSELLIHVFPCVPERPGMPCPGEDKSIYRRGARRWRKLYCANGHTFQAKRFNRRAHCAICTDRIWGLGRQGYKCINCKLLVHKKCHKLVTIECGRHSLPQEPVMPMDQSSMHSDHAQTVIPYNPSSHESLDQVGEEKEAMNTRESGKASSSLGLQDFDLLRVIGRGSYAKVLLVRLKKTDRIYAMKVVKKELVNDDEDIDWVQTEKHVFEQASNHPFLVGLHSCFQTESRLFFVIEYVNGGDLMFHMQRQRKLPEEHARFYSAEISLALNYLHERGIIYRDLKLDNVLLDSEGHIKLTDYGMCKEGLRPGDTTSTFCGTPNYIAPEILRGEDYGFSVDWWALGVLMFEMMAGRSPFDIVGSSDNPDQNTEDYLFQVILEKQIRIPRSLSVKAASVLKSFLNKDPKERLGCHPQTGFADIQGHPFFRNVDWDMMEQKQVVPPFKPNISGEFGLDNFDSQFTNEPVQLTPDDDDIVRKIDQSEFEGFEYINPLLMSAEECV
The conditions noted are these: at 10 µM.

The target in test [15] is T3, Serine/threonine-protein kinase D1 (Homo sapiens) (UniProt Q15139).
T3 sequence (whole entry): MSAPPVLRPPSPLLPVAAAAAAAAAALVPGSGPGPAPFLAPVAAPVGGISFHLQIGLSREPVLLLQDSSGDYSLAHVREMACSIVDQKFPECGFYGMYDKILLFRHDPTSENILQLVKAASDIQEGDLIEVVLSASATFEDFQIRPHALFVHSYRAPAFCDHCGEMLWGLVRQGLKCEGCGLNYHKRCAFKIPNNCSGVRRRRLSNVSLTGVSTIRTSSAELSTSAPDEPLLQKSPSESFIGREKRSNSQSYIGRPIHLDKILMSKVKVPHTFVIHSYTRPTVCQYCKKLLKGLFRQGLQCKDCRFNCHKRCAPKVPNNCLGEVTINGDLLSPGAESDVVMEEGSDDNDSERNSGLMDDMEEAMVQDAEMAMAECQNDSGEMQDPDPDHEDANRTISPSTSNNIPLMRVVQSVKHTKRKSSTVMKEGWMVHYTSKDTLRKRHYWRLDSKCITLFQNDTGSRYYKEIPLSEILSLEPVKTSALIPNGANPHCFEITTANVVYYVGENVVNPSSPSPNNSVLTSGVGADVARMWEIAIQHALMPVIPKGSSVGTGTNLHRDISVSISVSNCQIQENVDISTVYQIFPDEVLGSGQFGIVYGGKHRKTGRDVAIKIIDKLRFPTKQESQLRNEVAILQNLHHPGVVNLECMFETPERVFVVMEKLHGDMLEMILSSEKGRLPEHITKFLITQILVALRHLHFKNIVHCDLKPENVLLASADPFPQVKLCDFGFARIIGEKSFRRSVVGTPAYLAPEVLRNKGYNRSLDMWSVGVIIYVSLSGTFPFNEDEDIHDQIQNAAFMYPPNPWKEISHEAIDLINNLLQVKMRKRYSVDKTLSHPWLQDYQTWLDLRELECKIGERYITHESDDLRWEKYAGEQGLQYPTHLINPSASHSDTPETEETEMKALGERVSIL
The conditions noted are these: at 1 µM.

Test [16] deals with T3, Serine/threonine-protein kinase D1 (Homo sapiens). The conditions noted are these: at 10 µM.
Test [17] deals with T4, Serine/threonine-protein kinase D2 (Homo sapiens) (UniProt Q9BZL6).
T4 sequence (whole entry): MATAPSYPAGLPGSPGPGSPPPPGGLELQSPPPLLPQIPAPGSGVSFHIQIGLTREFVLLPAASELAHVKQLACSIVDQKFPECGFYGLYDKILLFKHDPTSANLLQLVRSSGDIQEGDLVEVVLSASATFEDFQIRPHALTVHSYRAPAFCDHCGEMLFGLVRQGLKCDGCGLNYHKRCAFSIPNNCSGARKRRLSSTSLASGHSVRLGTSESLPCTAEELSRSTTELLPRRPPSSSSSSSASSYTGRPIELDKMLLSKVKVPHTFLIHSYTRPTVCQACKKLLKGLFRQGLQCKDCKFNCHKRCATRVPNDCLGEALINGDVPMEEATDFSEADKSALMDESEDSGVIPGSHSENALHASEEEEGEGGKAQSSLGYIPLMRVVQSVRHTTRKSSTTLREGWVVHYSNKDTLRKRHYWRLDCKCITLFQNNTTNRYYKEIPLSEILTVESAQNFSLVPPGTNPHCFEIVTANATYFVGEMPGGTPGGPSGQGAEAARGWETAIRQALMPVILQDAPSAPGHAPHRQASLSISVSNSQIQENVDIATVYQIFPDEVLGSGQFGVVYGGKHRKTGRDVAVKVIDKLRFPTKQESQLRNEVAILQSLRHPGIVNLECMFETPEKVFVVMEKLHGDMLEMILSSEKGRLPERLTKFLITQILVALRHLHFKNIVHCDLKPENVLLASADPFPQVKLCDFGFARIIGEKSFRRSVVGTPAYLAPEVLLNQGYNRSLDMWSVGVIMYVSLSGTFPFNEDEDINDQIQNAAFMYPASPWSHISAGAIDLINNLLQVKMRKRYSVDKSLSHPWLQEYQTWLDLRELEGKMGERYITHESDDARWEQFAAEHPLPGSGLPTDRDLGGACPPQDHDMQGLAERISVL
The conditions noted are these: at 1 µM.

Test [18] deals with T4, Serine/threonine-protein kinase D2 (Homo sapiens). The conditions noted are these: at 10 µM.
Test [19] addresses T5, Protein kinase C zeta type (Homo sapiens) (UniProt Q05513).
T5 sequence (whole entry): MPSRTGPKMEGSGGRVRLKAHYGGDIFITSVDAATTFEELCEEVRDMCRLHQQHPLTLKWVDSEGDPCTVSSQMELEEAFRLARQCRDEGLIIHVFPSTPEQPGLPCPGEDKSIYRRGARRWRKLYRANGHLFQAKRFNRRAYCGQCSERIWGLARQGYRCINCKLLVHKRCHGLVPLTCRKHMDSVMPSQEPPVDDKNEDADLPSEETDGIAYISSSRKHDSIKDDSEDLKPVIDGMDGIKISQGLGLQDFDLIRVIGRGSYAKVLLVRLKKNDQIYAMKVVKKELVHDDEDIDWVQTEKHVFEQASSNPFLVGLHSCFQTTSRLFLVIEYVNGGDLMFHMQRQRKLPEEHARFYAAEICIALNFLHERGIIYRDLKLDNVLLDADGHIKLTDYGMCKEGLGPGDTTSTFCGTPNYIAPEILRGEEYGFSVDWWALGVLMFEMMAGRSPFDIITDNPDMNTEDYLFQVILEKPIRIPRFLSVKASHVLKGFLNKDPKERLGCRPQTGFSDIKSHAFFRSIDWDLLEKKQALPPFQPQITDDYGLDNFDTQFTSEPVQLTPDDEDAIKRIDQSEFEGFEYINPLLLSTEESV
The conditions noted are these: at 10 µM.

For test [20], the target named is T2, Protein kinase C iota type (Homo sapiens). The conditions noted are these: at 1 µM.

Chain of Tyrosine-protein kinase HCK (Homo sapiens) (P08631 2-526 limits assumed): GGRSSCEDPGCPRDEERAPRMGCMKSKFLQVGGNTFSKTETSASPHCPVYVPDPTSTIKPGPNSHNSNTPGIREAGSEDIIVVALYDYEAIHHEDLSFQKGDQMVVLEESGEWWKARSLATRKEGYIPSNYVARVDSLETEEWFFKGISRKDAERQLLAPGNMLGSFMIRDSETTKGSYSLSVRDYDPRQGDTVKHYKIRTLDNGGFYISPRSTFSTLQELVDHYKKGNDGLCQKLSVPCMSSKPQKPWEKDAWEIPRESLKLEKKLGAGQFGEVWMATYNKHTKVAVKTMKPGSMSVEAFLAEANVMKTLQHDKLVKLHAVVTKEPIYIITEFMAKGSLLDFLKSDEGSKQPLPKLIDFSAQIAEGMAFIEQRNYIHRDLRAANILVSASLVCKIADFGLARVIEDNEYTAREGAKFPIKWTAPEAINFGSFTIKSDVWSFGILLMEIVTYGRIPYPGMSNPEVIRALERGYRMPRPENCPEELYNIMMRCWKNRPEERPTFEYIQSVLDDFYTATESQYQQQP
Chain of Protein kinase C theta type (Homo sapiens) (Q04759 whole entry, looked up): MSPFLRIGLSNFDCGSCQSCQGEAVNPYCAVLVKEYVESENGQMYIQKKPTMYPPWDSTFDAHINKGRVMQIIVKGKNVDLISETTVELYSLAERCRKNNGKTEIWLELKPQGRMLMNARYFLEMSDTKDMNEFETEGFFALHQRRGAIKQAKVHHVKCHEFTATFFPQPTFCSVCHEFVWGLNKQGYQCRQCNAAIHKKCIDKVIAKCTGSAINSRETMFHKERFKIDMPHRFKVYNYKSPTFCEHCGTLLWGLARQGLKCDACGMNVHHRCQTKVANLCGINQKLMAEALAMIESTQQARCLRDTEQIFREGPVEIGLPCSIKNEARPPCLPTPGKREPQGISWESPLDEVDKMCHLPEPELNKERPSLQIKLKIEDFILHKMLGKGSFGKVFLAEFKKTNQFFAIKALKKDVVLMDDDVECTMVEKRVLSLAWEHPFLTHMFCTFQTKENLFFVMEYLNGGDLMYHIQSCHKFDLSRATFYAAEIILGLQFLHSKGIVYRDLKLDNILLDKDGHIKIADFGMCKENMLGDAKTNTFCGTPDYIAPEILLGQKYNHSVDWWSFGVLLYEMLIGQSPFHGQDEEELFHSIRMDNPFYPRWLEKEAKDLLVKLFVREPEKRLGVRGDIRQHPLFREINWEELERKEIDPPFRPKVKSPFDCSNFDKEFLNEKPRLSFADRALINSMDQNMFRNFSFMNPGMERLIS
Chain of Homeodomain-interacting protein kinase 3 (Homo sapiens) (Q9H422 whole entry, looked up): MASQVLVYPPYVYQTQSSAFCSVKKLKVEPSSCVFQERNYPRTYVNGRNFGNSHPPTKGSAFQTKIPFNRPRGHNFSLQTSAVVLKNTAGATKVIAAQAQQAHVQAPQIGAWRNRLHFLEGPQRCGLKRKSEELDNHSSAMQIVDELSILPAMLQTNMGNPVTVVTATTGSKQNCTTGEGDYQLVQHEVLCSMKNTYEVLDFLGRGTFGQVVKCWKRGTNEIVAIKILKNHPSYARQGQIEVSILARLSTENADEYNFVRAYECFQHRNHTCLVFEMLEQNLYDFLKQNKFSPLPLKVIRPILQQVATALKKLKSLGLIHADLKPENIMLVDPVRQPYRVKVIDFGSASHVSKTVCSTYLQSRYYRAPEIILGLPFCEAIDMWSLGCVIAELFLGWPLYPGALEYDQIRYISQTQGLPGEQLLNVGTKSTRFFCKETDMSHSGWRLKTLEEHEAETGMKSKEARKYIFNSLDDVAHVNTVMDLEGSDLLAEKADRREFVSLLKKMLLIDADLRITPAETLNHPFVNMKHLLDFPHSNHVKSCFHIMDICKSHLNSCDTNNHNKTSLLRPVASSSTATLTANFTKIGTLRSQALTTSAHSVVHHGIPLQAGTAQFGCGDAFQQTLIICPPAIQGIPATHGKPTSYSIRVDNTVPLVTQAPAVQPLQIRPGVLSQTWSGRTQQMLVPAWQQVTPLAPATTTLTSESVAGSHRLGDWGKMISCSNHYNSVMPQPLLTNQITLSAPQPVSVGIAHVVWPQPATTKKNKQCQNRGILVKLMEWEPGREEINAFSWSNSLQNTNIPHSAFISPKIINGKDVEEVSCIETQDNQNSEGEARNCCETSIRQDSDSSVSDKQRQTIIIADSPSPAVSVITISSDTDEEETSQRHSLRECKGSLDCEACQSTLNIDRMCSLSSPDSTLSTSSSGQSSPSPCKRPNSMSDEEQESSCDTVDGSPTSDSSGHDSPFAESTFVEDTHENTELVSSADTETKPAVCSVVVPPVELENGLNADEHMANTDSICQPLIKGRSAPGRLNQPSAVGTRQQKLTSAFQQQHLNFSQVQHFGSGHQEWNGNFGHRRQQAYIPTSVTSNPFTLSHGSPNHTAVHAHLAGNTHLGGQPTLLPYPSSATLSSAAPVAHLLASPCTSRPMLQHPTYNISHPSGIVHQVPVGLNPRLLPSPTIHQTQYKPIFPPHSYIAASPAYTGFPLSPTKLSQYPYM

Take `CC(C)[C@H](CO)Nc1nc(Nc2cc(N)cc(Cl)c2)c2ncn(C(C)C)c2n1`: the residual activity in test [1] is 73%; in test [2], 57%; in test [3] it was 20%; in [4] it was 27%; in [5], 5%; in [6] it was 50%. The residual activity in test [7] came to 9%; in test [8], 118%; in test [9], 92%; in [10] it was 97%; in test [11], 99%; in [12], 77%. Besides, the residual activity in test [13] worked out at 23%; in [14], 89%; in [15], 99%; in test [16] it was 81%; in test [17], 96%; in test [18] it was 99%.

In the case of `N#C/C(=C\c1ccc(O)c(O)c1)C(=O)NCc1ccccc1`, the residual activity in [3] turned out to be 48%; in test [4], 78%; in test [5], 70%; in test [6], 102%; in test [7], 80%; in [8], 144%. Also, the residual activity in [9] was 65%; in [11], 82%; in [18], 102%.

As to `Cc1cc(C)c(/C=C2\C(=O)Nc3ccccc32)[nH]1`, the residual activity in test [2] amounted to 100%; in test [3], 77%; in [4], 60%; in [5], 25%; in [6], 63%; in [7], 40%. Also, the residual activity turned out to be 103% in test [12] and 78% in test [15].

Take `O=C1NC(=O)C(c2cn(CCCn3ccnc3)c3ccccc23)=C1Nc1ccccc1`: the residual activity in [3] was 52%; in [4], 80%; in test [5], 65%; in [8] it was 140%; in [19], 50%; in test [10], 15%. In addition, the values for the residual activity in test [11], in test [12] and in test [13] were 2%, 3% and 2%, respectively.

`COc1cc2c(cc1OC)-c1n[nH]c(Nc3cccc(F)c3)c1C2`: the residual activity in [4] was 22%; in [5], 6%; in [6], 19%; in [7] it was 2%; in test [8] it was 105%; in test [9], 115%. The residual activity came out at 109% in test [19]; 102% in [10]; 70% in test [11]; 81% in test [13]; 78% in [15]; 107% in test [17]. Besides, in test [18], the residual activity stood at 104%.

Turning to `Nc1nccc(-c2c(-c3ccc(F)cc3)ncn2C2CCNCC2)n1`, the residual activity in test [2] was determined as 54%; in test [3], 36%; in test [5] it was 53%; in test [7], 43%; in [9], 120%; in test [10], 114%. Besides, the residual activity is 70% in [11], 46% in test [15], 3% in test [16] and 49% in test [18].

Regarding `O=c1cc(N2CCOCC2)oc2c(-c3ccccc3)cccc12`, the residual activity is 54% in [3]; 66% in test [4]; 58% in [5]; 133% in test [8]; 66% in test [11]; 63% in test [14].

For `O=C1NC(=O)C(c2c[nH]c3ccccc23)=C1c1c[nH]c2ccccc12`, the residual activity is 69% in [3]; 38% in test [5]; 128% in test [8]; 25% in [19]; 68% in test [10]; 17% in test [11]. Also, the residual activity in test [12] is 5%; in test [13], 2%; in test [20], 116% (inactive); in test [14], 79%; in [16] it was 71%.
